The text below walks through data of PubChem BioAssay (Tox21).

The target of test [1] is Thyrotropin-releasing hormone receptor (Homo sapiens) (UniProt P34981). Put plainly: qHTS assay to identify small molecule agonists of the thyrotropin-releasing hormone receptor (TRHR) signaling pathway (AID 1346891; calls by dose curve; further: potency means the concentration at half of the fitted maximal effect; on activation: series mostly up to about 58 µM). In outline: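 Agonist-mode intracellular calcium readout: kinetic fluorescence over 3 min at 1 s intervals after compound addition to TRHR-HEK293 cells (18 h seeded, 2 h dye-loaded at 37 C). Fifteen concentrations, triplicates.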
In general terms: In qHTS, concentration-response curves come from the screen itself.

Test [2] is described as follows: Caspase-3/7 induction in HepG2 cells by small molecules, qHTS assay (AID 1346978). Further: nearly all actives have a fitted effect of over 15% in size. The gist of the method:
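Caspase-3/7 induction was measured by Caspase-Glo 3/7 luminescence (30 min, room temperature) after a 17 hr compound exposure of wild-type HepG2 cells seeded at 2,000 per well and pre-incubated 5 hr.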

The nature of test [3]: Caspase-3/7 induction in CHO-K1 cells by small molecules, qHTS assay (AID 1346980). Further: nearly all actives have a fitted effect of over 15% in size. The gist of the method:
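Luminescent Caspase-Glo 3/7 read (30min, room temperature) quantified apoptosis induction. Cells were wild-type CHO-K1, treated with compound for 17hr at 37 C and 5% CO2.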

A short description of test [4]: Caspase-3/7 induction in HepG2 cells by small molecules, qHTS cell viability counter screen (AID 1346981). Further: series mostly up to about 92 µM; nearly all actives have a fitted effect of over 30% in size. The gist of the method:
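Multiplexed with the caspase-3/7 assay: HepG2 cells, 16 hr compound treatment, CellTiter-Fluor viability detection by fluorescence.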

In test [5] the target is Nuclear receptor subfamily 1 group I member 2 (Homo sapiens) (UniProt O75469). Briefly: Human pregnane X receptor (PXR) small molecule agonists, qHTS assay (AID 1346982). Further: nearly all actives have a fitted effect of over 35% in size. Further: potency means the concentration at half of the fitted maximal effect. In outline:
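We seeded PXR-Luc HepG2 cells in assay medium containing 5% charcoal-stripped FBS, added compounds 5 hr later, incubated 24 hr, and read luminescence with ONE-Glo reagent.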

Test [6] is described as follows: Human pregnane X receptor (PXR) small molecule agonists, qHTS cell viability counter screen (AID 1346977). Further: nearly all actives have a fitted effect of over 50% in size. The gist of the method: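 Same-well viability read: CellTiter-Fluor added after 23 hr compound exposure, fluorescence measured 1 hr later. Cells were PXR-Luc HepG2 seeded at 2,000/well in 5% charcoal-stripped FBS medium, rested 5 hr before dosing at 37 C.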

The nature of test [7]: Caspase-3/7 induction in CHO-K1 cells by small molecules, qHTS cell viability counter screen (AID 1346979). Further: nearly all actives have a fitted effect of over 35% in size. In outline: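 Cytotoxicity counter screen: CellTiter-Fluor added to compound-treated wild-type CHO-K1 cells at 16 h (37C, 5% CO2), fluorescence measured 1 h later; same wells as caspase-3/7 measurement.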
Test [8] concerns the target Nuclear receptor subfamily 1 group I member 2 (Rattus norvegicus) (UniProt Q9R1A7). Briefly: Rat pregnane X receptor (rPXR) activation by small molecules, qHTS assay (AID 1346983). Further: nearly all actives have a fitted effect of over 20% in size. Conditions: rPXR luciferase reporter cells, One-Glo luminescence, 24 h; max activation: stronger effect = higher value. The gist of the method: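 Luminescent readout (One-Glo luciferase, 30 min room temperature) followed 24 hr compound treatment at 37 C of rPXR cells plated 2,000 per well and preincubated 5hr; qHTS format with compounds delivered in DMSO.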

Test [9] concerns the target Nuclear receptor subfamily 1 group I member 2 (Homo sapiens) (UniProt O75469). Briefly: CYP3A4 induction through human pregnane X receptor (PXR) by small molecules, qHTS assay (AID 1346984). Further: nearly all actives have a fitted effect of over 40% in size. The gist of the method: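 qHTS, concentration-response format: HepG2 DPX-2 line, PXR/CYP3A4-luc. Exposure 24 h, 37C. Substrate Luciferin-IPA 3uM final, 3 h. Detection One-Glo, 30 min RT.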

For test [10] the target is unchanged. Put plainly: Human pregnane X receptor (PXR) activation by small molecules, qHTS assay (AID 1346985). Further: nearly all actives have a fitted effect of over 40% in size. In outline:
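DPX-2 cells (HepG2 co-transfected with a PXR response element and a CYP3A4-promoter luciferase construct) were seeded at 2,000 per well, rested 5 hr at 37C, then exposed to DMSO-dissolved compounds for 24 hr. Activation was read as luciferase luminescence.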

Values without a mark were called inactive. Inconclusive results are not listed. Activity calls are given as the source filed them. Unless noted, the call rests on the fitted dose curve; in most records, active means well fitted curve in the direction sought with a large enough effect in the repeat runs; inconclusive means weak or mixed curves; inactive means no such curve, though single readings can be large; an effect the other way counts as inactive or inconclusive.
On the % scale 0 is the no-effect control and ±100 the full control effect.

Chain of Nuclear receptor subfamily 1 group I member 2 (Homo sapiens) (O75469 whole entry, looked up): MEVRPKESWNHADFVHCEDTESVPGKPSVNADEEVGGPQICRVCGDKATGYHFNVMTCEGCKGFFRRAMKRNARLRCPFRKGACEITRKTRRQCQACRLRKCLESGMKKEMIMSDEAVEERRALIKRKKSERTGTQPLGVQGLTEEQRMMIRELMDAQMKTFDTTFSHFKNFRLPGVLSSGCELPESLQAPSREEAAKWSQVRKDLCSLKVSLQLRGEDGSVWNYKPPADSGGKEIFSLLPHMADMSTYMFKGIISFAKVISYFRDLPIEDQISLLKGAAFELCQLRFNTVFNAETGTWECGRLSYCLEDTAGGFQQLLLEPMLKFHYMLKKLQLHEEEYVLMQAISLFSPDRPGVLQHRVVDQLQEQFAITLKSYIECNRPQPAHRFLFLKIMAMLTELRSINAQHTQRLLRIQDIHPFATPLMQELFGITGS
Chain of Thyrotropin-releasing hormone receptor (Homo sapiens) (P34981 whole entry, looked up): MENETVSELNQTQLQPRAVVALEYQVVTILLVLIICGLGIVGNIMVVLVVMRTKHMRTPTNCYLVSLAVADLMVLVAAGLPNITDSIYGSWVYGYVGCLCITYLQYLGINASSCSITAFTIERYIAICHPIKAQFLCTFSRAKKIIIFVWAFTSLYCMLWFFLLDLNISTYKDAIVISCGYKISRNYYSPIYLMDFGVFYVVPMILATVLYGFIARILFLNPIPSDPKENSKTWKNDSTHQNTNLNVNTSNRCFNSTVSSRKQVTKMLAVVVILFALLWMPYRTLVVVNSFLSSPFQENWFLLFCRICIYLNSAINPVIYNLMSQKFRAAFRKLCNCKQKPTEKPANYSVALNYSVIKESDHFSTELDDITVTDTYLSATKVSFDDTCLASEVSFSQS
Chain of Nuclear receptor subfamily 1 group I member 2 (Rattus norvegicus) (Q9R1A7 whole entry, looked up): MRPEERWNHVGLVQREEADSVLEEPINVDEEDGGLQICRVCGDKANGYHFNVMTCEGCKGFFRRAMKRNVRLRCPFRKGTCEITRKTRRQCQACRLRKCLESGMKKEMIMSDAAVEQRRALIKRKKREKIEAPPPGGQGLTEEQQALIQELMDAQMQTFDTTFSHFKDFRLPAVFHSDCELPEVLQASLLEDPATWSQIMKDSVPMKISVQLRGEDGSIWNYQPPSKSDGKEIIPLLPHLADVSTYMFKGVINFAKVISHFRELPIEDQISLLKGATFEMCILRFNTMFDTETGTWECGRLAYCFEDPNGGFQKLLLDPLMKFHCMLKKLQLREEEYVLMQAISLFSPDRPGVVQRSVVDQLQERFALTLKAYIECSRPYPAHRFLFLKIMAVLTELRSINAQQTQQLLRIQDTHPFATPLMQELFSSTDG

Regarding `O=C(CC(=O)C(F)(F)F)c1ccccc1`, the values for the Potency in [1] and in [5] were 39.5 µM (active) and 55.3 µM (active), respectively. Moreover, the Potency result in test [2] and in [4] was “inactive” throughout. In addition, in test [3], the call was inactive.
In the case of `C=Cc1ccccc1`, the Potency result in [6], in [2], in test [7], in test [4] and in test [5] was “inactive” each time. Moreover, the call in [3] was inactive.
For the compound `CC/C=C\CCOC(=O)C(C)C`, the Potency entry in test [1], in test [2], in [7], in [4] and in test [5] was “inactive” each time.
With `Cn1cnc2c(F)c(Nc3ccc(Br)cc3Cl)c(C(=O)NOCCO)cc21`, the Potency result in [6], in [2], in [7], in test [4] and in [5] was “inactive” each time. The call in [3] was inactive.
Take `COc1ccccc1N1CCN(CCCNc2cc(=O)n(C)c(=O)n2C)CC1`: the Potency entry in test [1], in test [2], in test [7], in [4], in test [5] and in test [9] was “inactive” each time. Moreover, the Potency entry in test [10] was “inactive”. In [8], the max activation was -1.3%.
